# Test results published in PubChem BioAssay (NCI).
# This is part of a sample that, as a whole, favours compounds with a hit. Of some 83,000 tested, about 20% had one in any assay.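 Compound tested at a single concentration for 48 hours in 96-well plates; a percent growth value below 10 was scored as active.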 Active and inactive are the calls of the source.
# Columns and labels:
# Assay in all cases: NCI-60 one-dose screen, 48 h (100 = growth as untreated, 0 = no growth, -100 = all killed)
# Settings in all cases: 10 µM unless noted
# NCI-H23 lung = test system: NCI-H23 lung
# NCI-H226 lung = test system: NCI-H226 lung
# NCI-H322M lung = test system: NCI-H322M lung
# HOP-62 NSCLC = test system: HOP-62 NSCLC
# NCI-H460 lung = test system: NCI-H460 lung
# HOP-92 NSCLC = test system: HOP-92 NSCLC
# A549/ATCC NSCLC = test system: A549/ATCC NSCLC
# COLO 205 colon = test system: COLO 205 colon
# NCI-H522 lung = test system: NCI-H522 lung
# 786-0 renal = test system: 786-0 renal
Compound,growth (NCI-H23 lung),growth (NCI-H226 lung),growth (NCI-H322M lung),growth (HOP-62 NSCLC),growth (NCI-H460 lung),growth (HOP-92 NSCLC),growth (A549/ATCC NSCLC),growth (COLO 205 colon),growth (NCI-H522 lung),growth (786-0 renal)
O=C(CBr)c1ccc(OC(=O)c2ccccc2)cc1,101% (inactive),113% (inactive),134% (inactive),99.9% (inactive),104% (inactive),88% (inactive),100% (inactive),109% (inactive),,
CCOC(=O)c1[nH]c(C#N)c(C(=O)OCC)c1C,101% (inactive),95.9% (inactive),93.6% (inactive),101% (inactive),114% (inactive),,98% (inactive),131% (inactive),97.9% (inactive),86.9% (inactive)
COc1cc(NCc2ccc3nc(N)nc(N)c3c2C)cc(OC)c1OC (tested in a mixture with another compound),16.1% (inactive),47.5% (inactive),51.9% (inactive),29.8% (inactive),14.1% (inactive),,36.9% (inactive),40.2% (inactive),22.3% (inactive),15.5% (inactive)
O=C(/C(Cl)=N/O)c1ccc(-c2ccccc2)cc1,93.4% (inactive),88.7% (inactive),94.3% (inactive),96.4% (inactive),,82.1% (inactive),107% (inactive),85.5% (inactive),30.7% (inactive),-80.7% (active)
Oc1ccc2ccccc2c1N=Nc1ccccn1,42.6% (inactive),19.1% (inactive),47.8% (inactive),30.1% (inactive),17.4% (inactive),,53.5% (inactive),15.9% (inactive),,7.32% (active)
